This is part of a sample that, as a whole, favours compounds with a hit. Of some 83,000 tested, about 20% had one in any assay.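 The test compound was applied at a single concentration to cells in 96-well plates for 48 hours, and percent growth was recorded.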 The source made the active and inactive calls. How the source made its calls: active means growth percent below 10; inactive means the rest.
Tests used:
Assay in all cases: NCI-60 one-dose screen, 48 h (100 = growth as untreated, 0 = no growth, -100 = all killed)
Conditions in all cases: 10 µM unless noted
T-47D breast = tested on: T-47D breast
BT-549 breast = tested on: BT-549 breast
MDA-MB-435 melanoma = tested on: MDA-MB-435 melanoma
SW-620 colon = tested on: SW-620 colon
MCF7 breast = tested on: MCF7 breast
HCT-116 colon = tested on: HCT-116 colon
HCC-2998 colon = tested on: HCC-2998 colon
KM12 colon = tested on: KM12 colon

Measured: growth

C#CCNC1CCC(c2csc(C#C)n2)=C1C (stereo not drawn)
inactive: T-47D breast 65.3% | BT-549 breast 86.3% | MDA-MB-435 melanoma 99.2% | SW-620 colon 108% | MCF7 breast 61.1% | HCT-116 colon 80.9% | HCC-2998 colon 107% | KM12 colon 19.1%

CCN1CCN(Cc2cn(-c3ccc(S(N)(=O)=O)cc3)nn2)CC1
inactive: T-47D breast 105% | BT-549 breast 130% | MDA-MB-435 melanoma 107% | SW-620 colon 106% | MCF7 breast 97.4% | HCT-116 colon 103% | HCC-2998 colon 106% | KM12 colon 104%

COc1ccc(C(=O)Nc2ncc(Cc3ccccc3Cl)s2)cc1
active: MDA-MB-435 melanoma -5.1% | HCT-116 colon 7.77% | HCC-2998 colon 6.97% | KM12 colon 9.41%
inactive: T-47D breast 34.3% | BT-549 breast 54.8% | SW-620 colon 25.3% | MCF7 breast 14.3%

CCOC(=O)C(=O)CC(=O)N1C(=S)NC(=O)C1CC(C)C (stereo not drawn)
inactive: T-47D breast 109% | BT-549 breast 87.5% | MDA-MB-435 melanoma 99.9% | SW-620 colon 106% | MCF7 breast 95.8% | HCT-116 colon 95.4% | HCC-2998 colon 97.8% | KM12 colon 98.8%

O=C(O)c1ccc(-n2cc(CNc3cc(F)c(F)c(F)c3)c(-c3cccc(F)c3)n2)cc1
inactive: T-47D breast 81.6% | BT-549 breast 107% | MDA-MB-435 melanoma 99.8% | SW-620 colon 105% | MCF7 breast 41% | HCT-116 colon 86.2% | HCC-2998 colon 87.5% | KM12 colon 96.8%

O=C(/C=C/c1ccc(F)cc1)c1ccc(O)cc1
active: HCT-116 colon -44.1%
inactive: T-47D breast 93.9% | BT-549 breast 103% | MDA-MB-435 melanoma 67% | SW-620 colon 81.4% | MCF7 breast 30.3% | HCC-2998 colon 112% | KM12 colon 59.3%

COc1c(N2CC3CCCNC3C2)c(F)cc2c(=O)c(C(=O)N/N=C/c3ccc(Br)cc3)cn(C3CC3)c12 (stereo not drawn)
inactive: T-47D breast 84.3% | BT-549 breast 114% | MDA-MB-435 melanoma 84.7% | SW-620 colon 89.6% | MCF7 breast 52.4% | HCT-116 colon 50.5% | HCC-2998 colon 92.2% | KM12 colon 97.3%

NC(N)=Nc1ccc(Oc2cccc(NC(N)=Nc3ccc(Cl)c(C(F)(F)F)c3)c2)cc1
inactive: T-47D breast 57.9% | BT-549 breast 43.8% | MDA-MB-435 melanoma 62.9% | SW-620 colon 57% | MCF7 breast 42% | HCT-116 colon 44.9% | HCC-2998 colon 66.2% | KM12 colon 26.2%

O=C1Nc2ccccc2/C1=C/c1ccc(COCC2CO2)n1-c1ccc(O)cc1 (stereo not drawn)
inactive: T-47D breast 91.4% | BT-549 breast 106% | MDA-MB-435 melanoma 103% | SW-620 colon 96.2% | MCF7 breast 84.6% | HCT-116 colon 99.2% | HCC-2998 colon 108% | KM12 colon 17.8%

CCCCCc1ccc(S(=O)(=O)Nc2cccc(-c3csc(NC(=O)CN4CCN(CCO)CC4)n3)c2)cc1
inactive: T-47D breast 64.5% | BT-549 breast 99.9% | MDA-MB-435 melanoma 44.3% | SW-620 colon 74.3% | MCF7 breast 35.8% | HCT-116 colon 45% | HCC-2998 colon 26.9% | KM12 colon 54%

O=S(=O)(NCCCNc1nccc(-c2[nH]c(-c3ccccc3)nc2-c2ccc(Cl)c(O)c2)n1)c1cccc(F)c1
inactive: T-47D breast 49.9% | BT-549 breast 59.7% | MDA-MB-435 melanoma 21.5% | SW-620 colon 92.5% | MCF7 breast 55.3% | HCT-116 colon 35.4% | HCC-2998 colon 101% | KM12 colon 60.5%

c1cn2c(ccc3nc(-c4cn[nH]c4)c4c(c32)CCCC4)n1
inactive: T-47D breast 45.4% | BT-549 breast 53.1% | MDA-MB-435 melanoma 34.9% | SW-620 colon 61.2% | MCF7 breast 60.9% | HCT-116 colon 48.7% | HCC-2998 colon 87.2% | KM12 colon 74.9%

O=C(NNc1nc2cc(F)ccc2n2cccc12)c1ccncn1
active: T-47D breast 4.38% | MCF7 breast 7.62%
inactive: BT-549 breast 21.9% | MDA-MB-435 melanoma 31.5% | SW-620 colon 22.7% | HCT-116 colon 18.3% | HCC-2998 colon 53.2% | KM12 colon 23.1%

COc1ccc(-c2nc3cc(Cl)c(Cl)cc3n2CC(=O)N=Nc2c(O)[nH]c3ccc(OC)cc23)cc1
inactive: T-47D breast 37.2% | MDA-MB-435 melanoma 56.4% | SW-620 colon 61.4% | MCF7 breast 67.6% | HCT-116 colon 39.7% | HCC-2998 colon 52.8% | KM12 colon 71.3%
active: BT-549 breast -6.95%

Cn1cc(-c2cc(N)n3nc(-c4cn(C)c5ccccc45)cc3n2)c2ccccc21
inactive: T-47D breast 90% | BT-549 breast 128% | SW-620 colon 85.9% | MCF7 breast 44.8% | HCT-116 colon 62.1% | HCC-2998 colon 78.5% | KM12 colon 72.7%
active: MDA-MB-435 melanoma 0.548%

CC(=O)N1N=C(c2cccc(-n3cccc3)c2)CC1c1cccc(F)c1 (stereo not drawn)
inactive: T-47D breast 89% | BT-549 breast 126% | MDA-MB-435 melanoma 102% | SW-620 colon 96% | MCF7 breast 75.1% | HCT-116 colon 92.5% | HCC-2998 colon 106% | KM12 colon 103%

C#CCn1cccc1CNc1ccc(OC)cc1
active: T-47D breast -55.7% | BT-549 breast -83.7% | MDA-MB-435 melanoma -54.5% | SW-620 colon -36.2% | MCF7 breast -53.8% | HCT-116 colon -68.7% | HCC-2998 colon -89% | KM12 colon -72.6%

Cc1[nH]c(C(=O)Nc2ccccc2OCc2cccc(C(=O)N3CCC[C@@H](N)C3)c2)c(Cl)c1Cl
active: T-47D breast -55.2% | BT-549 breast -89.4% | MDA-MB-435 melanoma -96.6% | SW-620 colon -75.9% | MCF7 breast -77.5% | HCT-116 colon -82.1% | HCC-2998 colon -92.5% | KM12 colon -80%

CC1=NC2=NN3C(=NN2C(c2ccccc2)=C1)N=NC(c1ccc(Br)cc1)=C3c1ccc(Br)cc1
inactive: T-47D breast 108% | BT-549 breast 115% | MDA-MB-435 melanoma 110% | SW-620 colon 96.6% | MCF7 breast 94.4% | HCT-116 colon 117% | HCC-2998 colon 112% | KM12 colon 104%

Cc1cccc2c3c(sc12)C(c1ccc(F)cc1)C(C#N)=C(/N=C/c1ccc(Cl)cc1)O3 (stereo not drawn)
inactive: T-47D breast 56.7% | SW-620 colon 19.6% | MCF7 breast 14.1% | KM12 colon 15.7%
active: BT-549 breast -26.5% | MDA-MB-435 melanoma -12.4% | HCT-116 colon 2.26% | HCC-2998 colon 5.44%

CC1(C)CC[C@]2(CN)CC[C@]3(C)C(=CC[C@@H]4[C@@]5(C)CCCNC(C)(C)[C@@H]5CC[C@]43C)[C@H]2C1
inactive: T-47D breast 78.3% | BT-549 breast 101% | MDA-MB-435 melanoma 97.3% | SW-620 colon 102% | MCF7 breast 85.7% | HCT-116 colon 90.6% | HCC-2998 colon 45.9% | KM12 colon 101%

O=S(=O)(Nc1ccc2c(c1)OCO2)c1ccc(-c2cnc(C3CC3)o2)cc1
active: MDA-MB-435 melanoma 0.417%
inactive: T-47D breast 31.7% | BT-549 breast 42.1% | SW-620 colon 21.2% | MCF7 breast 22.3% | HCT-116 colon 19.9% | HCC-2998 colon 73.5% | KM12 colon 23.1%

COc1cccc(/C=C(/C)c2ccc3cccc(OC)c3[o+]2)c1O
inactive: T-47D breast 100% | BT-549 breast 85.1% | MDA-MB-435 melanoma 104% | SW-620 colon 106% | MCF7 breast 90.9% | HCT-116 colon 102% | HCC-2998 colon 120% | KM12 colon 99.1%

CNc1ncc2cc(-c3ccc(-c4ncccc4F)cc3Cl)c(=O)n(CC3OCC(N)CO3)c2n1 (stereo not drawn)
inactive: T-47D breast 72.5% | BT-549 breast 82.1% | MDA-MB-435 melanoma 105% | SW-620 colon 99.1% | MCF7 breast 101% | HCT-116 colon 80.2% | HCC-2998 colon 100% | KM12 colon 95.7%

CN1CCC(n2cc(Nc3ncc4c(=O)n(-c5c(Cl)cccc5Cl)cc(Br)c4n3)cn2)CC1
inactive: T-47D breast 37% | BT-549 breast 57.5% | SW-620 colon 20.5% | MCF7 breast 18.7% | HCC-2998 colon 31% | KM12 colon 14.8%
active: MDA-MB-435 melanoma 5.4% | HCT-116 colon 5.66%

CCOC(=O)c1c(Nc2ccccc2)nn2c(-c3ccc(Cl)cc3)ccnc12
inactive: T-47D breast 64.2% | BT-549 breast 103% | MDA-MB-435 melanoma 84.2% | SW-620 colon 84.2% | MCF7 breast 81.3% | HCT-116 colon 61.1% | HCC-2998 colon 91% | KM12 colon 89.1%

C[C@@H]1C[C@H]2C(=O)O[C@@H](C)C(NC(=O)[C@H](Cc3cc(F)cc(F)c3)NC(=O)Nc3ccc(Cl)cc3F)C(=O)N3CCC[C@H]3C(=O)N3CCCC[C@H]3C(=O)N[C@@H](CO)C(=O)N2C1 (stereo partly drawn)
active: HCT-116 colon 9.85%
inactive: T-47D breast 34.4% | BT-549 breast 35.3% | MDA-MB-435 melanoma 19.5% | SW-620 colon 39.9% | MCF7 breast 16.1% | HCC-2998 colon 26% | KM12 colon 42%

COc1ccc(C(=O)c2c(N)c(C#N)cn2-c2ccccc2OC)cc1
active: MDA-MB-435 melanoma -27.8%
inactive: T-47D breast 32.1% | BT-549 breast 64.5% | SW-620 colon 20.3% | MCF7 breast 13.9% | HCT-116 colon 22.2% | HCC-2998 colon 48% | KM12 colon 27.5%

NC(N)=Nc1ccc(Oc2cccc(NC(N)=Nc3ccc(Br)c(C(F)(F)F)c3)c2)cc1
inactive: T-47D breast 55.5% | BT-549 breast 45.9% | MDA-MB-435 melanoma 57.5% | SW-620 colon 53.4% | MCF7 breast 32.2% | HCT-116 colon 42.9% | HCC-2998 colon 50.8% | KM12 colon 20.4%

Oc1cccc2ccc(-c3nnc(SCc4ccc(O)c5ncccc45)n3-c3ccccc3)nc12
active: T-47D breast 9.55% | MCF7 breast 6.09%
inactive: BT-549 breast 26.1% | MDA-MB-435 melanoma 17% | SW-620 colon 16.4% | HCT-116 colon 10.5% | HCC-2998 colon 28.2% | KM12 colon 10.9%

NC(N)=Nc1ccc(Oc2cccc(Nc3ccc(Cl)c(C(F)(F)F)c3)c2)cn1
inactive: T-47D breast 15.1% | BT-549 breast 16.5%
active: MDA-MB-435 melanoma -86.2% | SW-620 colon -69.8% | MCF7 breast -60.3% | HCT-116 colon -69.4% | HCC-2998 colon -86.1% | KM12 colon -81.8%

Reference: PubChem BioAssay (NCI)
